Assay results from PubChem BioAssay AID434989 (The Scripps Research Institute Molecular Screening Center, 2010).
Among all 330,000 compounds or so, about 1,400 (0.42%) were called active.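 How the source made its calls: active means inhibition above its plate's threshold, mean inhibition of all tested compounds on the plate plus 3 SD (cut at about 37% in these data); inactive means the rest.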 Shown is part of a subset that was picked to be rich in actives.

Each molecule was assayed against Orexin/Hypocretin receptor type 1 (Homo sapiens) (UniProt O43613) (assay: blockers of orexin-A calcium signaling via HCRTR1 – fluorescence, CHO/OX1R cells, Fluo-8 calcium, primary screen (AID 434989;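 further: 0% = orexin A challenge wells and 100% = SB-334867-A antagonist wells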)). Conditions: Fluo-8 calcium fluorescence, at 5 µM, stronger effect = higher value.
Sequence of Orexin/Hypocretin receptor type 1 (Homo sapiens) (O43613 whole entry, looked up): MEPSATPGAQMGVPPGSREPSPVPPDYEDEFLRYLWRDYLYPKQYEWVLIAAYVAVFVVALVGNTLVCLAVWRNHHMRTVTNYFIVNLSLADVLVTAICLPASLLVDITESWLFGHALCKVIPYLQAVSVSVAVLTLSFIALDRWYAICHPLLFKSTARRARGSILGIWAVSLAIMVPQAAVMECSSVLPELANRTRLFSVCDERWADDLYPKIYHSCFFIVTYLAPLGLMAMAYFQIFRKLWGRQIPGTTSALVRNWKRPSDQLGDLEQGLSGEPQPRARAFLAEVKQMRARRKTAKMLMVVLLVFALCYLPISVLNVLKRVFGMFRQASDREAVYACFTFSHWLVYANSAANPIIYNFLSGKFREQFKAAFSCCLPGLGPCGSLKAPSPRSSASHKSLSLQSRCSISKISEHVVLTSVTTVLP

inhibition, inactive:
Cc1cccc(C(=O)N[C@H](C(=O)NCc2cccs2)C(C)C)c1 -7.31%, O=C(Nc1cccc2cccnc12)c1cccc(Cl)c1 -10.3%, Cc1noc(C)c1NC(=O)Nc1ccc2c(c1)C(=O)N([C@H](C)CO)C[C@H](C)[C@@H](CN(C)C(=O)Nc1ccccc1)O2 -4.54%, O=C(NC(Cc1ccccc1)C(=O)N1CCCC(C(F)(F)F)C1)c1ccccc1 (stereo unspecified) -34.6%, C=CC[C@@H](CC(=O)NCCO)C(=O)N[C@H](C)COC(=O)[C@@H](CC=C)CC(=O)OC(C)(C)C 1.19%, COc1ccc(CNc2nc(NCc3ccc(OC)cc3)c3ncn(C4CCCC4)c3n2)cc1 -5.92%, COc1cc(/C=C2/SC(=S)N(Cc3ccccc3)C2=O)cc(OC)c1O 31.2%, CC1O[C@H](OC2C(COC3OC(CO)C(O)[C@H](O)C3O)OC(OC3CC[C@]4(C)C(CC[C@@]5(C)[C@@H]4C=C[C@]46OC[C@@]7(CCC(C)(C)C[C@H]74)C(O)C[C@@]56C)C3(C)C)C(O)C2O)C(O)C(O)C1O (stereo partly specified) -2.45%, COc1ccc(CNC(=O)COC(=O)C(CCSC)N2C(=O)c3ccccc3C2=O)cc1 (stereo unspecified) -29.7%, OC(CNCCc1ccc(Cl)cc1Cl)COc1ccccc1 (stereo unspecified) -12.8%, Cc1cc(C)nc(NC(=O)Nc2ccccc2C(F)(F)F)n1 -30.4%, Cc1cccn2c(=O)c(/C=C3\SC(=S)N(CC(C)C)C3=O)c(NCCCOC(C)C)nc12 -8.49%, CC(=O)Nc1ccc(S(=O)(=O)NCC(=O)OCC(=O)c2ccc[nH]2)cc1 -2.13%, Cc1cc(C)cc(OCC(=O)NC(C)c2ccccc2)c1 (stereo unspecified) -37.8%, Cn1nnnc1SCC(=O)Nc1nc2ccccc2s1 -5.36%, CNS(=O)(=O)c1ccc(N2CCCC2=O)c([N+](=O)[O-])c1 -6.08%, CN(C)S(=O)(=O)c1cccc(NC(=O)Cc2ccsc2)c1 -7.6%, Fc1ccccc1/C=N/n1c(-c2cccnc2)n[nH]c1=S -5.34%, COc1ccc(C(=O)C(C)OC(=O)c2cccc(S(=O)(=O)Nc3c(C)n(C)n(-c4ccccc4)c3=O)c2)cc1 (stereo unspecified) -5.98%, CC(C)(C)OC(=O)C1=C(CO)CS[C@@H]2[C@H](NC(=O)Cc3ccccc3)C(=O)N12 1.11%, CC(NC(=O)COC(=O)Cn1cc(C(F)(F)F)ccc1=O)c1ccccc1 (stereo unspecified) -5.69%, COC(=O)Cn1cc(/C=C/[N+](=O)[O-])c2ccccc21 -4.68%, Cc1ccc(CNC(=O)Cn2cnc3c(NCc4ccccc4)ncnc32)o1 10.5%, CC(C)N(C(=O)[C@H]1C[C@H](CC(=O)NCCC2=CCCCC2)C(=O)N2CCc3c([nH]c4cc(CCC(=O)N(C)C)ccc34)[C@]12C)C(C)C -35.9%, O=C(O)CC1=C(Nc2ccccc2)C(=O)N(c2ccccc2)C1c1ccc(Cl)cc1 (stereo unspecified) -21.1%, CC(C)(C)NS(=O)(=O)NC(=O)C1=C(N2CCCC2)COC1=O -2.12%, O=C(COC(=O)/C=C/c1cccc(Cl)c1)NCc1cccs1 -21.7%, O=C(O)c1ccccc1CSc1nc2ccccc2s1 -10.9%, C[C@H](CO)N1C[C@H](C)[C@@H](CN(C)Cc2ccc(-c3ccccc3)cc2)Oc2ccc(NC(=O)Cn3cnnn3)cc2C1=O -7.92%, COc1ccc2sc(-c3ccc(N(C)C)cc3)c(-c3ccc4cc[nH]c4c3)c2c1 1.84%, Cc1cc(-c2ccc(C)c(S(=O)(=O)Nc3ccc(S(N)(=O)=O)cc3)c2)on1 15.6%, Cn1c(N)c(C(=O)COC(=O)c2cccc(S(=O)(=O)N3CCOCC3)c2)c(=O)n(C)c1=O -27.4%, CCOc1ccc(NC(=O)NNC(=O)c2ccc(Cl)cc2Cl)cc1 -32.5%, Cc1ccc(C(=O)OCc2nc(N)nc(Nc3ccccc3C)n2)cc1 -15.1%, CC(=O)N(O)CCCCCNC(=O)CCC(=O)N(O)CCCCCNC(=O)CCC(=O)N(O)CCCCCNC(=O)CCC(=O)O -5.54%, O=C(N[C@H]1C/C=C\C(c2cccc(F)c2)N(Cc2ccccc2)C(=O)C1)OCC1c2ccccc2-c2ccccc21 (stereo partly specified) 4.42%, O=C(C[C@H]1C/C=C\C[C@@H](NC(=O)OCC2c3ccccc3-c3ccccc32)C(=O)O[C@@H](c2ccccc2)CNC1=O)N[C@H](CO)Cc1ccccc1 -18.2%, COc1ccc(C)cc1S(=O)(=O)N1CCN(S(=O)(=O)c2cc(C(=O)O)ccc2C)CC1 -8.92%, CCCCNc1c(-c2ccc(OC)c(Sc3ccc(OC)cc3)c2)nc2ccc(Cl)cn12 -30.4%, C#CCOCCOCCOCCNc1nc(N2CCN(C(=O)[C@H](CO)n3cc([C@@H](N)C(C)C)nn3)CC2)nc(N2CCN(C(=O)[C@H](CCC(=O)O)n3cc([C@@H](N)[C@H](C)CC)nn3)CC2)n1 0.47%, Cc1ccc(S(=O)(=O)N2[C@@H](c3cccc(Cl)c3)C(C(=O)O)=CC[C@H]2c2ccc(Cl)c(Cl)c2)cc1 42%, CC(=O)N1c2ccc(S(=O)(=O)N3CCCC(C(=O)Nc4cccc(Cl)c4)C3)cc2CC1C (stereo unspecified) 0.09%, COc1ccccc1NC(=O)COC(=O)CNC(=O)C1CCCCC1 -0.83%, O=C(CSc1nnc(-c2ccncc2)o1)Nc1cccc(Cl)c1 -0.1%, NS(=O)(=O)c1cccc(NC(=O)COC(=O)c2cc([N+](=O)[O-])ccc2N2CCCC2)c1 -7.78%, COc1cc(NC(=O)COC(=O)c2ccc([N+](=O)[O-])s2)cc(OC)c1OC -20.3%, O=C(COC(=O)COc1ccccc1F)Nc1cccc(S(=O)(=O)N2CCCCC2)c1 -27.3%, O=C(NCC(=O)N1CCCC(C(F)(F)F)C1)c1ccccc1F (stereo unspecified) 0.97%, CN(C)S(=O)(=O)c1ccc(N2CCCC2=O)c([N+](=O)[O-])c1 -12.1%, O=C1C=CN2CCCC2CC1 (stereo unspecified) -11.6%, Cn1c2ccccc2c(=O)c2c(=O)n(Cc3ccco3)c(COc3ccccc3)nc21 -11.8%, COc1ccc(CN2C(CC(=O)Nc3cccnc3)c3ccc(C(F)(F)F)cc3S2(=O)=O)cc1 (stereo unspecified) -16.2%, CC(=O)N/C(=C/c1ccc(Cl)cc1)C(=O)NCCc1c[nH]c2ccccc12 -8.41%, C[C@@H](CN1CCC[C@H]1CN1C(N)=NC[C@@H]1Cc1ccccc1)N1C[C@@H](Cc2ccccc2)N(CCCC2CCCC2)C1=N -9.98%, COc1ccc(CNC(=O)COC(=O)c2sccc2C)cc1OC -11.2%, O=C(CC1SCCNC1=O)Nc1ccc(Cl)c(Cl)c1 (stereo unspecified) -14.2%, Cc1ccc(NC(=O)OCc2cncs2)cc1 -7.33%, OCCN(Cc1ccccc1)Cc1ccc(Cl)cc1 9.29%, O=C1NC(Cc2ccc(O)cc2)c2nc3ccc(Cl)cc3c(=O)n2-c2ccccc21 (stereo unspecified) -10%, CN(CC(=O)Nc1ccc(OC(F)F)cc1)S(=O)(=O)/C=C/c1ccccc1 -20%, c1ccc(-c2cc3c(NCC4COc5ccccc5O4)ncnc3s2)cc1 (stereo unspecified) -20%, Cc1ccc(NC(=O)c2ccc(Cl)nc2)cc1S(=O)(=O)N1CCOCC1 -13.6%, CC(C)(C)OC(=O)C[C@@H]1C/C=C\C[C@@H](CC(=O)N[C@H](CO)Cc2ccccc2)C(=O)NCCOC1=O 2.53%, COC(=O)[C@]1(Cc2ccccc2)N[C@H](CN(C)S(=O)(=O)c2ccc(OC(F)(F)F)cc2)[C@@H]2C(=O)N(Cc3ccccc3)C(=O)[C@@H]21 -14.3%, COc1ccc(CNC(=O)C[C@H]2C[C@H](C(=O)N3CCOCC3)[C@@]3(C)c4[nH]c5cc(CCC(=O)N(C)C)ccc5c4CCN3C2=O)cc1OC -8.18%, CC(C)(C)OC(=O)C[C@@H]1C/C=C\C[C@@H](CC(=O)NCCO)C(=O)N[C@H](Cc2c[nH]c3ccccc23)COC1=O -10.6%, O=C(C[C@@H]1C/C=C\CCC(=O)OC[C@@H]2CCCN2C1=O)NCCO -14.7%

inhibition, active:
CN(C(=O)CN(CCO)CC(=O)N(C)C(C)(C)Cc1ccccc1)C(C)(C)Cc1ccccc1 68.2%, N#CC(=C1SC=CS1)c1nc(-c2ccccc2)cs1 89.5%, CC(=O)N1CCCc2cc(S(=O)(=O)N3CCCC(C(=O)N4CCN(c5cccc(Cl)c5)CC4)C3)ccc21 (stereo unspecified) 72.6%, COc1ccc(NS(=O)(=O)c2ccc(NC(=S)NC(=O)CC(C)C)cc2)cc1 50.3%, COc1cccc(/C=N/Nc2cc(C)nc(-c3ccccc3O)n2)c1O 93.8%, O=C(Nc1cccc2cccnc12)c1cccc(N2C(=O)CCC2=O)c1 45.5%, Cc1cc(C)cc(NC(=O)C2CCCN2S(=O)(=O)c2cccc3cccnc23)c1 (stereo unspecified) 104%, COc1cc(SC#N)ccc1N=Cc1c(C)[nH]n(-c2ccc(C)cc2)c1=O 67.5%, O=C(N/N=C/c1sc(N2CCCCC2)nc1-c1cccs1)c1cccnc1 44.9%, FC(F)(F)C1CCCN(c2nsc3ccccc23)C1 (stereo unspecified) 46.1%, CCOC(=O)CC1C(=O)NCCN1c1nc2c(C)cccn2c(=O)c1/C=C1\SC(=S)N(C(C)CC)C1=O (stereo unspecified) 78.6%, S=c1[nH]nc(-c2cc(-c3ccccc3)n[nH]2)n1/N=C/c1c2ccccc2cc2ccccc12 44.8%, COc1cc(OC)cc(C(=O)N[C@H](C(=O)OCC(=O)NC(C)c2ccccc2)C(C)C)c1 (stereo partly specified) 59%, COc1ccc(NC(=O)/C(Cl)=C(/Cl)S(=O)Cc2ccc(C)cc2)cn1 (stereo unspecified) 47.5%
